The source of these data is PubChem BioAssay (Tox21).

Values joined by “and” are separate entries in the source; they are usually repeats but may differ in a detail not shown here. Equal entries are not always repeated. Inconclusive results are not listed. Where a call stands in place of a potency, no number is given. Some compounds were tested as several samples or in several runs, with calls that do not always agree. Active and inactive are the calls of the source. Calls follow the shape of the dose curve; as a rule, active = well fitted inhibition curve with a large enough effect in the repeat runs; inconclusive = weak or mixed curves; inactive = no such curve, though single readings can be large or run the other way.
Potency is read from the fitted curve at half-maximal effect.

Sequence of Cytochrome P450 3A4 (Homo sapiens) (P08684 whole entry, looked up): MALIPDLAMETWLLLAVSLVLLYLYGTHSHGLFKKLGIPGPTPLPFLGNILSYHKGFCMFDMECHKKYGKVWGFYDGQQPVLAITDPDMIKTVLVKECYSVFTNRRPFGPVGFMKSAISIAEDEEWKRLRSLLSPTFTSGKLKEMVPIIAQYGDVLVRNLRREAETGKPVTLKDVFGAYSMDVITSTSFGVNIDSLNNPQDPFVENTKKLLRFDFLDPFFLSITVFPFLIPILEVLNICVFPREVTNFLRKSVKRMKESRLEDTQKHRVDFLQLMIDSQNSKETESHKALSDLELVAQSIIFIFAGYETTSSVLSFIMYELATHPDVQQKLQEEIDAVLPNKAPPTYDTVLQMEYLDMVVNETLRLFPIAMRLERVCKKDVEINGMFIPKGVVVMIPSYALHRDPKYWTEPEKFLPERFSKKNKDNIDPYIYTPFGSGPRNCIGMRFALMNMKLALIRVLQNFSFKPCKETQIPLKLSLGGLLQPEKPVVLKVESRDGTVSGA

In this assay the target is Cytochrome P450 3A4 (Homo sapiens) (UniProt P08684). The assay can be described thus: Cytochrome P450 Family 3 Subfamily A Member 4 (CYP3A4) small molecule antagonists: luciferase reporter qHTS assay (AID 1671201). Also: nearly all actives have a fitted effect of over 50% in size. As to conditions: P450-Glo CYP3A4 enzyme, luciferin luminescence, 1 h; series mostly up to 115 µM; activity change, negative = inhibition: at the top concentration. The text has this:
National Center for Advancing Translational Sciences [NCATS]
U.S. Environmental Protection Agency [EPA]
National Institutes of Environmental Health Sciences [NIEHS]
National Toxicology Program [NTP]
U.S. Food and Drug Administration [FDA]
Cytochrome P450 (CYP) enzymes are membrane-bound hemeproteins that play a key role in metabolism of drugs and xenobiotics. Evaluation of the effect of chemicals on CYP isozymes is useful to minimize the adverse drug reactions and toxicities in drug development process. Tox21 chemicals were tested for their effect on CYP enzyme activities by using P450-Glo (TM) screening systems (Promega Corporation, Madison, WI). These systems provide a luminescent method containing proluciferin substrates and are converted to luciferin products by CYP isozymes. The luciferin products formed are detected with a luciferin detection reagent, and the amount of light produced is proportional to CYP activity. P450-Glo (TM) CYP3A4 screening system (Catalog. No. V9910) was used to detect the compounds that interfere in CYP3A4 activity. The positive control compound used for CYP3A4 assay is ketoconazole (Sigma-Aldrich, St. Louis, MO).
Tox21 Assay Protocol Summary:
Two ul of enzyme-substrate mix was dispensed into medium binding white/solid 1536-well plates (Greiner Bio-One North America Inc., Monroe, NC) using a BioRaptr Flying Reagent Dispenser (FRD, Beckman Coulter, Brea, CA). Compounds dissolved in DMSO and positive control (ketoconazole) were transferred to the assay plates at 23 nl using a Pintool station (Wako, San Diego, CA). The assay plates were incubated at room temperature for 10 min. Then 2 ul of NADPH regeneration solution was added to each well of the assay plates using an FRD and incubated at room temperature for 1 h. The reaction was stopped by adding 4 ul of detection reagent using an FRD and after 20 min incubation at room temperature the luminescence signal was measured using a ViewLux plate reader (Perkin Elmer, Shelton, CT). Data were expressed as relative luminescence units.
Regarding `c1ccc2c(c1)ccc1ccccc12`, the Potency entry was “inactive”.
For `CCCCC(CC)COC(=O)CCCCC(=O)OCC(CC)CCCC` (stereo not given), the “activity change, negative = inhibition” value was -7.08% (inactive).
As to `CCCCCCCCCCCCS`, the Potency entry was “inactive”.
In the case of `CC(=O)Nc1cccc(O)c1`, the Potency entry is “inactive”.
Regarding `O=[N+]([O-])c1ccc(/C=C/c2ccc([N+](=O)[O-])cc2S(=O)(=O)O)c(S(=O)(=O)O)c1`, the Potency result was “inactive”.
For the compound `CC(C)CC(=O)CC(C)C`, the Potency was 22.7 µM (active) and inactive.
As for `CC(c1cc2ccccc2s1)N(O)C(N)=O` (stereo not given), the Potency is 20 µM (active).
`C=CCNC(N)=S`: the “activity change, negative = inhibition” value was 6.96% [at 52.9 µM] (inactive).
For the compound `CC1CCC2CC1C2(C)C` (stereo not given), the Potency result was “inactive and 39.9 µM (active)”.
As to `CN(C)CCC(c1ccccc1)c1ccccn1` (stereo not given), the Potency result was “inactive”.
Take `CCN(CC)c1ccc(C(=O)c2ccccc2C(=O)O)c(O)c1`: the Potency entry is “inactive”.
For the compound `O=C(O)c1ccccc1C(c1ccc(O)cc1)c1ccc(O)cc1`, the Potency result was “inactive”.
Turning to `O=C(O)c1cc(O)c(O)c(O)c1`, the Potency result was “inactive”.
Take `O=S1(=O)CC=CC1`: the Potency result is “inactive”.
For the compound `Cc1cc(C)c(C)cc1C`, the Potency entry is “inactive”.
With `O=C(O)c1cc(=O)c2c(OCC(O)COc3cccc4oc(C(=O)O)cc(=O)c34)cccc2o1`, the Potency result was “inactive”.
Turning to `O=C(O)c1ccc2c(c1)C(=O)OC2=O`, the Potency entry is “inactive”.
On the same count and under the same terms, next, `Cc1ccc(S(N)(=O)=O)cc1`: 28.1 µM (active) and inactive; `Nc1ccccc1[N+](=O)[O-]`: “inactive”; `CCC(O)OC(O)CC` (stereo not given): “inactive”.
Take `CCCCC(CC)CO` (stereo not given): the “activity change, negative = inhibition” value is 2.18% (inactive).
Turning to `CC(=O)CC(=O)Nc1ccccc1C`, the “activity change, negative = inhibition” value is -29.3% (inactive).
As for `CCCC(C)=O`, the Potency result was “inactive”.
On the same count and under the same terms, next, `CCCCCOC(C)=O`: “inactive”.
On the same count and under the same terms, for `C=C(C)C(=O)O[C@H]1C[C@@H]2CC[C@@]1(C)C2(C)C` the value was “inactive”; for `CN(C)CCOCCN(C)C`, “inactive”.
As to `FC(F)(F)c1ccc(Cl)c(Cl)c1`, the Potency result was “inactive”.
In the case of `CCCCCCCCCC`, the Potency result was “inactive”.
The same measure, in the same setting: next, `O=c1[nH]nnc2ccccc12`: “inactive”.
Turning to `C=C(C)C(=O)Nc1ccc(Cl)c(Cl)c1`, the “activity change, negative = inhibition” value was -27.8% (inactive).
On to `Cc1cccc(O)c1`, for which the Potency result was “inactive”.
As to `CC1=C(C)S(=O)(=O)CCS1(=O)=O`, the Potency entry is “inactive”.
`O=C(Oc1ccccc1)c1ccccc1`: the Potency result was “inactive”.
`CCCCOC(=O)COc1ccc(Cl)cc1Cl`: the Potency entry was “inactive”.
In the case of `C/C=C1/CC2C=CC1C2` (stereo not given), the Potency result was “inactive and 31.7 µM (active)”.
Regarding `C=CCOC(=O)c1ccccc1C(=O)OCC=C`, the Potency was 3.12 µM (active) and 6.33 µM (active).
For `O=C(O)CCCCCCCCCCC(=O)O`, the Potency result was “inactive”.
For the compound `c1ccc2scnc2c1`, the Potency result was “inactive”.
Take `COc1ccc(Nc2ccccc2)c(C)c1`: the “activity change, negative = inhibition” value is 8.3% (inactive).
Consider `O=C(O)CCCC[C@@H]1SC[C@@H]2NC(=O)N[C@@H]21`, for which the Potency entry is “inactive”.
